Results on 27 compounds are retold here after PubChem BioAssay (EPA / NIEHS).

Calls of active or inactive are those of the source. The calls were made as follows: active = hit-call score of the fitted dose curve at least 0.9, where 1 is the maximum; inactive = score below 0.9.

This test in a line: STM_H9_CystineISnorm_perc: Stemina devTOX quickPredict H9 human embryonic stem cell (hESC)-based Assay for Cystine (CYSS) Metabolite Biomarker, Normalized (AID 2283713). An excerpt:
STM_H9_secretome utilizes undifferentiated H9 cells to measure relative changes in two metabolites, ornithine (ORN) and cystine (CYSS) in the secretome, targeting a critical drop in the ORN/CYSS ratio as a biomarker for developmental toxicity.STM_H9_CystineISnorm_perc is one of 10 components calculated in the STM_H9_secretome assay. It measures the integrated area of the endogenous cystine normalized to the spiked-in isotopically labeled standard and to the median value of the 0.1% DMSO neutral control treatment using UPLC-HRMS technology.Data from the assay component STM_H9_CystineISnorm_perc was analyzed at the assay endpoint STM_H9_CystineISnorm_perc in the positive analysis fitting direction relative to DMSO as the negative control and baseline of activity. Using a type of binding reporter, gain or loss-of-signal activity can be used to understand relative metabolite change.
H9 hESCs maintained in a pluripotent state were exposed to test compound for 72h with chemical replenishment with media replacement every 24h. Cell-conditioned media from the final 24-h treatment period was collected for analysis of the targeted biomarker, and cell viability of the corresponding cell layer was assessed. The chemical library was tested in blinded fashion. Each test plate included 1uM Methotrexate (MTX; Selleck Chemicals, Houston, Texas) as a positive reference, 5 nM MTX as a negative reference, 0.1% DMSO as the neutral (vehicle) control, and sample-level media blanks.H9 cell-conditioned media from the final 24-h treatment period was collected for analysis of the targeted biomarker and cell viability was measured from the corresponding cell layer. Cell viability was measured using the CellTiter-Fluor assay (Promega, Madison, Wisconsin) based on proteolytic cleavage of a substrate to fluorescent signal proportional to the number of living cells. The cell viability Relative Fluorescence Unit (RFU) was background corrected and normalized to mean RFU of the neutral control (0.1% DMSO). The collected H9-cell-conditioned media samples were processed for targeted biomarker analysis as described (Palmer et al., 2013). Briefly, spent media samples were deproteinized (40% acetonitrile) and processed for UPLC-HRMS. Data acquisition was performed using 4 separate UPLC-HRMS systems, consisting of an Agilent 1290 Infinity LC system (Agilent Technologies) interfaced with an Agilent high-resolution mass spectrometer (models G6520A, G6520B, G6530A, and G6224A). A Waters Acquity UPLC BEH Amide column (2.1mm x 50mm, 1.7lm particle size; Waters, Milford, Massachusetts) maintained at 40C was applied for separation of metabolites using a 6.5min solvent gradient with 0.1% formic acid in water and 0.1% formic acid in acetonitrile (1.0ml/min flow rate). Data were acquired using MassHunter Acquisition software (version B 04.00, Agilent Technologies). The extracted ion chromatogram (EIC) areas for ORN, CYSS, and their respective spike-in C13-standards were determined using the Agilent MassHunter Quantitative Analysis software, version B.05.00 or newer (Agilent Technologies), and data were normalized as described in Palmer et al. (2017).
Consider `OCCO`, for which the outcome was inactive. Still for that read-out and setting: next, `CCCCOC(=O)c1ccc(O)cc1`: “inactive”. In the case of `CCCCCCCCN(C)CCCCCCCC`, the result was inactive. One may read the AC50 as the midpoint of the concentration-response curve, whichever way the signal moves. In the case of `COc1ccc2cc(S(=O)(=O)N[C@H](CC(=O)N[C@H](Cc3ccc(CN4[C@H](C)CCC[C@@H]4C)cc3)C(=O)N(C)C(C)C)c3ccc4c(c3)OCO4)ccc2c1`, the AC50 is 22.6 µM (active). On to `CC(C)(C)c1cc(/C=C2\SC(N)=NC2=O)cc(C(C)(C)C)c1O`, for which the AC50 is 5 µM (active). For `CO[C@H]1/C=C/O[C@@]2(C)Oc3c(C)c(O)c4c(O)c(c(/C=N/N5CCN(C)CC5)c(O)c4c3C2=O)NC(=O)/C(C)=C\C=C\[C@H](C)[C@H](O)[C@@H](C)[C@@H](O)[C@@H](C)[C@H](OC(C)=O)[C@@H]1C`, the AC50 is 3.27 µM (active). On the same count and under the same terms, with `CN(C[C@@H](CC[N+]12CCC(C3CCCCC3)(CC1)CC2)c1ccc(Cl)c(Cl)c1)C(=O)c1cc(C(F)(F)F)cc(C(F)(F)F)c1` the figure was 16.4 µM (active); with `COc1cc(C(=O)NC2CCN(C)CC2)ccc1Nc1ncc2c(n1)N(C1CCCC1)CC(F)(F)C(=O)N2C`, 0.0284 µM (active). For `COc1cccc([C@H](O)C2CCN(CCc3ccc(F)cc3)CC2)c1OC`, the AC50 is 6.34 µM (active). In the case of `CC(C)(c1cc(Br)c(O)c(Br)c1)c1cc(Br)c(O)c(Br)c1`, the result was inactive.

On to `Clc1cc(Cl)c2c(c1)N=C1CCCCCN1C2`, for which the result was inactive. Turning to `CN(C)c1ccc(C(=C2C=CC(=[N+](C)C)C=C2)c2ccc(N(C)C)cc2)cc1`, the half-maximal activity concentration (AC50) was 0.817 µM (active). Consider `CCCCCCCCOC(=O)c1cc(O)c(O)c(O)c1`, for which the AC50 was 2.47 µM (active). Turning to `CCOC(=O)O[C@H](C)OC(=O)c1ccc2c(c1)cc(C(=O)NC1CCN(C(C)C)CC1)n2Cc1cc(-c2ccc(Cl)s2)on1`, the outcome was inactive.

With `CN1C(=O)CC[C@H]1c1cccnc1`, the outcome was inactive. On to `CN1C(=O)N(c2ccccc2Br)Cc2cnc(Nc3ccc4c(c3)OCC(CO)O4)nc21` (configuration not stated), for which the half-maximal activity concentration (AC50) was 1.06 µM (active). Take `CN(C)C(=O)C1(N2CCCCC2)CCN(CC[C@@]2(c3ccc(Cl)c(Cl)c3)CN(C(=O)c3ccccc3)CCO2)CC1`: the result was inactive. Regarding `CC[C@H](NC(=O)c1cc(F)ccc1NS(=O)(=O)c1cccc2cccnc12)c1ccccc1`, the result was inactive. Still for that read-out and setting: next, `O=C=NCCCCCCN=C=O`: “inactive”; `CC/C(=C(/CC)c1ccc(O)cc1)c1ccc(O)cc1`: “inactive”. For `Cc1c2ccccc2c(C)c2c1ccc1ccccc12`, the AC50 is 5 µM (active). As for `O=C(Nc1ccc(Cl)cc1)Nc1ccc(Cl)c(Cl)c1`, the outcome was inactive. With `CCCCCCCCCCCC[N+](C)(C)C`, the AC50 is 1.6 µM (active). As for `NC(=O)c1nc(-c2cccc(-c3cc(F)ccc3OCC(F)(F)C(F)(F)F)c2)n[nH]1`, the concentration at half-maximal activity (AC50) was 3.59 µM (active). As to `CC(=O)N1CCN(c2ccc(OC[C@H]3CO[C@](Cn4ccnc4)(c4ccc(Cl)cc4Cl)O3)cc2)CC1`, the AC50 was 1.58 µM (active). Still for that read-out and setting: with `Cc1cn([C@H]2C[C@H](N=[N+]=[N-])[C@@H](CO)O2)c(=O)[nH]c1=O` the figure was 2.32 µM (active). As to `O=c1c(-c2ccc(O)cc2)coc2cc(O)cc(O)c12`, the concentration at half-maximal activity (AC50) was 71.6 µM (active).
